Data reported in PubChem BioAssay.
Results filed as inconclusive are left out. Activity calls are given as the source filed them.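 How the source made its calls, unless noted: active means normalized viability below 100% at a tested concentration; inactive means the rest.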

Legend:
[1] = viability loss in pontine glioma line – cell-based, SU-DIPG-XVII, MIPE5.0, CellTiter-Glo, qHTS, dose response (AID 1347060; cut-off not given, nearly all actives have AC50 up to about 26 µM;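 on AC50: cells exposed to compound for 48 hours before viability readout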); settings: CellTiter-Glo ATP luminescence
[2] = viability loss in pontine glioma line – cell-based, SU-DIPG-XIII, MIPE4.0, CellTiter-Glo, qHTS, dose response (AID 1347061; cut-off not given, nearly all actives have AC50 up to about 37 µM;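 further: cells exposed to compound for 48 hours before readout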); settings: CellTiter-Glo ATP luminescence
[3] = viability loss in pontine glioma line – cell-based, JHH-DIPG-1, MIPE4.0, CellTiter-Glo, qHTS, dose response (AID 1347062; cut-off not given, nearly all actives have AC50 up to about 27 µM;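 on AC50: cells exposed to compound for two days before readout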); settings: JHH-DIPG-1 viability, CellTiter-Glo ATP luminescence
[4] = viability loss in pontine glioma line – cell-based, SU-DIPG-IV, MIPE4.0, CellTiter-Glo, qHTS, dose response (AID 1347063; cut-off not given, nearly all actives have AC50 up to about 30 µM;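 further: compound exposure lasted 48 hours before the viability readout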); settings: CellTiter-Glo ATP luminescence
[5] = viability loss in pontine glioma line – cell-based, SU-DIPG-XIII, MIPE5.0, CellTiter-Glo, qHTS, dose response (AID 1347064; cut-off not given, nearly all actives have AC50 up to about 23 µM;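 on AC50: cells exposed to compound for 48 hours before the viability read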); settings: CellTiter-Glo ATP luminescence
[6] = viability loss in pontine glioma line – cell-based, SU-DIPG-XXV, MIPE5.0, CellTiter-Glo, qHTS, dose response (AID 1347065; cut-off not given, nearly all actives have AC50 up to about 26 µM;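 further: cells exposed to compound for 48 hours before ATP readout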); settings: CellTiter-Glo ATP luminescence
[7] = growth inhibition of DIPG cells – cell-based, MIPE4.0 library, CellTiter-Glo luminescence, qHTS (AID 1347066; cut-off not given, nearly all actives have AC50 up to about 30 µM;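 further: cells exposed to compound for 48 hours before readout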); settings: SU-DIPG-VI viability, CellTiter-Glo ATP luminescence
[8] = JHH-DIPG-1 glioma cell viability, MIPE5.0 library, CellTiter-Glo luminescence, qHTS (AID 1347067; cut-off not given, nearly all actives have AC50 up to about 26 µM;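 further: cells exposed to compound for 48 hours before readout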); settings: JHH-DIPG-1 glioma viability, CellTiter-Glo ATP luminescence
[9] = growth inhibition of DIPG cells – cell-based, MIPE5.0 library, qHTS (AID 1347068; cut-off not given, nearly all actives have IC50 up to about 30 µM;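 on IC50: cells exposed to compound for 48 hours before viability readout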); settings: SU-DIPG-XXV viability
[10] = viability loss with induced miR-34 in A549 – imaging, A549 dox-inducible miR-34, nuclei and caspase counts, primary screen (AID 1347080;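 active means compounds whose cell count with miR-34 switched on is under 0.7 times the count with it off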); settings: A549 miR-34 inducible, Hoechst nuclei count, 48 h
[11] = MELAS cybrid and Rieske KO viability enhancers – cell-based, MELAS cybrids, Rieske KO mouse fibroblasts, CellTiter-Glo, primary screen (AID 1508586;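 active means mean z-score across replicates of 1.96 or higher in either the MELAS or the Rieske mutant cell line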;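 further: z relative to plate mean and SD of compound and empty wells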); settings: low glucose
[12] = compounds altering HSF1 focus formation in cells – imaging, Selleck Cancer Library (AID 1347162; in the data active means plate-normalised HSF1 focus index below about 0.46); settings: human cells, HSF1 nuclear foci imaging, at 10 µM; SSMD: measured here: HSF1 foci SSMD mean; cell count: measured here: cell number; plate-normalised HSF1 focus index: stronger effect = lower value
[13] = drug combination growth inhibition, ovarian cancer – cell-based, oncology-focused library, rucaparib conditional, profiling panel (AID 1508598); settings: patient-derived ovarian cancer cells, CellTiter-Glo viability, 144 h, stronger effect = lower value
[14] = stronger effect = lower value, cell number ratio, induced over uninduced
[15] = measured here: relative caspase fold change +Dox/-Dox
[16] = measured here: total cells with miR-34 induction, stronger effect = lower value
[17] = measured here: total cells without miR-34 induction
[18] = MELAS cybrid survival, CellTiter-Glo 48 h, stronger effect = higher value
[19] = Rieske KO mouse fibroblast survival, CellTiter-Glo 72 h

CCOC(=O)N1CCN(/[N+]([O-])=N/Oc2ccc([N+](=O)[O-])cc2[N+](=O)[O-])CC1
2110: cell count [10, 16]
active: AC50 [1] 16.6 µM | AC50 [3] 5.9 µM | AC50 [4] 4.18 µM | AC50 [5] 4.17 µM | AC50 [6] 3.32 µM | AC50 [7] 10.5 µM | AC50 [8] 4.17 µM | IC50 [9] 23.5 µM
1840: cell count [10, 17]
1.4: fold change [10, 15]
inactive: outcome [2] | fold change [10, 14] 1.15

COc1cc2c(Oc3ccc(NC(=O)C4(C(=O)Nc5ccc(F)cc5)CC4)cc3F)ccnc2cc1OCCCN1CCOCC1
0.0525: z-score [11, 19]
0.77: fold change [10, 15]
1060: cell count [10, 16]
active: AC50 [1] 2.63 µM | AC50 [2] 8.33 µM | AC50 [3] 18.7 µM | AC50 [4] 6.62 µM | AC50 [5] 3.72 µM | AC50 [6] 1.32 µM | AC50 [7] 11.8 µM | AC50 [8] 5.9 µM | IC50 [9] 3.72 µM | z-score [11, 18] 2.58
inactive: fold change [10, 14] 1.06
992: cell count [10, 17]

CCN(CC)Cc1ccc2cc(COC(=O)Nc3ccc(C(=O)NO)cc3)ccc2c1
0.529: fold change [10, 15]
active: AC50 [1] 5.25 µM | AC50 [2] 11.8 µM | AC50 [3] 2.64 µM | AC50 [4] 5.26 µM | AC50 [5] 2.63 µM | AC50 [6] 1.66 µM | AC50 [7] 1.66 µM | AC50 [8] 1.48 µM | IC50 [9] 18.6 µM
-3.38: z-score [11, 19]
inactive: fold change [10, 14] 1.01 | z-score [11, 18] 1.32
1250: cell count [10, 17]
1260: cell count [10, 16]

O=C(Nc1c(Cl)cncc1Cl)c1ccc(OC(F)F)c(OCC2CC2)c1
-1.74: z-score [11, 19]
9050: cell count [10, 17]
1.06: fold change [10, 15]
8020: cell count [10, 16]
inactive: outcome [1] | outcome [2] | outcome [3] | outcome [4] | outcome [5] | outcome [6] | outcome [7] | outcome [8] | outcome [9] | fold change [10, 14] 0.886 | z-score [11, 18] -0.193

NC(=O)Nc1cc(-c2cccc(F)c2)sc1C(=O)N[C@H]1CCCNC1
inactive: plate-normalised HSF1 focus index [12] 0.95 | viability ([13]; at 0.000305 µM, OCI-C5x cells, with rucaparib 10 µM, 100% = cells with rucaparib alone) 130% | viability ([13]; at 0.00122 µM, OCI-C5x cells, with rucaparib 10 µM, 100% = cells with rucaparib alone) 134% | viability ([13]; at 0.00488 µM, OCI-C5x cells, with rucaparib 10 µM, 100% = cells with rucaparib alone) 117% | viability ([13]; at 0.0195 µM, OCI-C5x cells, with rucaparib 10 µM, 100% = cells with rucaparib alone) 108%
active: AC50 [1] 1.48 µM | AC50 [2] 20.9 µM | AC50 [3] 0.526 µM | AC50 [4] 5.9 µM | AC50 [5] 2.09 µM | AC50 [6] 1.18 µM | AC50 [7] 18.7 µM | AC50 [8] 3.32 µM | IC50 [9] 2.95 µM | viability ([13]; at 0.000305 µM, OCI-C5x cells, without rucaparib) 94.3% | viability ([13]; at 0.000305 µM, OCI-P5x cells, with rucaparib 20 µM, 100% = cells with rucaparib alone) 76% | viability ([13]; at 0.000305 µM, OCI-P5x cells, without rucaparib) 79.5% | viability ([13]; at 0.00122 µM, OCI-C5x cells, without rucaparib) 97.4% | viability ([13]; at 0.00122 µM, OCI-P5x cells, with rucaparib 20 µM, 100% = cells with rucaparib alone) 73.7% | viability ([13]; at 0.00122 µM, OCI-P5x cells, without rucaparib) 86.4% | viability ([13]; at 0.00488 µM, OCI-C5x cells, without rucaparib) 97.4% | viability ([13]; at 0.00488 µM, OCI-P5x cells, with rucaparib 20 µM, 100% = cells with rucaparib alone) 56.6% | viability ([13]; at 0.00488 µM, OCI-P5x cells, without rucaparib) 87.5% | viability ([13]; at 0.0195 µM, OCI-C5x cells, without rucaparib) 81.6% | viability ([13]; at 0.0195 µM, OCI-P5x cells, with rucaparib 20 µM, 100% = cells with rucaparib alone) 55.1% | viability ([13]; at 0.0195 µM, OCI-P5x cells, without rucaparib) 90.2% | viability ([13]; at 0.0781 µM, OCI-C5x cells, with rucaparib 10 µM, 100% = cells with rucaparib alone) 81.1% | viability ([13]; at 0.0781 µM, OCI-C5x cells, without rucaparib) 53.1%
-1.43: SSMD [12]
7360: cell count [12]
